Source: PubChem BioAssay (National Center for Advancing Translational Sciences (NCATS))
The list is not random: actives were taken first. Their share in the collection is about 2.8%.
KDM5B inh – blocks human KDM5B histone demethylase activity | Q9UGL1 | KDM5B demethylase, FDH-coupled NADH fluorescence (FDH is formaldehyde dehydrogenase) | Potency, µM (titrated, usually from 57.7 µM), most hits filed as inhibitors | 220,000 tested, 2.6% active; active = well fitted inhibition curve with a large enough effect; inconclusive = small, poorly fitted or top-dose-only effect; inactive = no such curve, though single readings can be large or run the other way; also: nearly all actives have a fitted effect of over 70% in size
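KDM5BΔAP (200 nM final) in 50 mM HEPES pH 7.5, 0.01% Tween-20 was preincubated 10 min at RT with compound over a concentration range. Substrate mix (H3K4me3 12.5 µM, α-KG 25 µM, Fe²⁺, ascorbate, NAD⁺, FDH) was added, and NADH fluorescence change over 30 min gave dose-response curves.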
IP6K1 inh – IP6K1 kinase inhibition; AID 1645851; IP6K1 kinase, ADP-Glo luminescence, 2 h; hits give low values; activity change, % (series mostly up to about 58 µM); Q92551; 140,000 tested, 0.81% active; in the data active = activity change below about -25%
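ADP-Glo luminescence measures ADP made by human IP6K1 during a 2 h RT reaction with ATP/IP6 (mix at 1.3 mM/130 uM); top library doses 57.5 and 19.1 uM final.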
Numbers stand for hits; i = inactive; ? = inconclusive; nt = no result shown; ! = not confirmed by another sample.

SMILES | KDM5B inh | IP6K1 inh
COc1ccc(C(=O)NC2CCN(c3ccc(F)cc3)C2=O)cc1 (stereo not drawn) | i | i
O=C(Nc1ccccc1)c1cnc2c(c1)N([S+](=O)([O-])c1cccnc1)CCC2 | i | i
CC(Sc1nc2ccccc2o1)C(=O)NC1CCCC1 (stereo not drawn) | i | nt
N#Cc1cccc(CN2CCc3nc(C(=O)Nc4cccc(C(F)(F)F)c4)oc3CC2)c1 | 35µM | i
C[N+](C)(CC(=O)c1ccccc1)Cc1ccccc1 | i | nt
O=C(Cn1nc(-c2ccc(Cl)cc2)c2ccccc2c1=O)Nc1ccc2ccccc2c1 | i | nt
C=C[C@@]1(C)CC(=O)C2[C@](C)(O1)[C@@H](OC(C)=O)[C@@H](O)[C@H]1C(C)(C)CCC[C@]21C (stereo partly drawn) | nt | i
O=C(O)c1cc(O[C@@H]2O[C@H](CO)[C@@H](O)[C@H](O)[C@H]2O)ccc1O | nt | i
O=C(Nc1cccc(C(F)(F)F)c1)c1nc2c(o1)CCN(Cc1cccs1)CC2 | 32µM | i
O=C(NC1CCOC2(CCOCC2)C1)c1cnc2c(O)cccn2c1=O (stereo not drawn) | 32µM | i
CNC(=O)C(NC(=O)c1c(F)cccc1F)C(C)C (stereo not drawn) | i | nt
N#Cc1nc(-c2ccc(S(=O)(=O)N3CCOCC3)cc2)oc1NCCCN1CCOCC1 | i | nt
CCn1ncc(NC(=O)Cn2ncc3cc(-c4ccc(N(C)C)cc4)ccc32)n1 | 14µM | i
COc1cccc(NC(=O)c2c(-c3cnn(C)c3NCc3ccc(C#N)cc3)noc2C)c1 | i | i
Cc1ccc(-c2ccc3nnc(CNC(=O)c4ccccc4)n3n2)cc1C | 28µM | i
CCOC(=O)C[C@@H]1C[C@@H](C(C)C)[C@H](CNC(=O)C2CC2)C=C1C | i | i
CC(=O)c1ccc(N2CCN(C(=O)Cn3cnc(S(=O)(=O)N4CCOCC4)c3)CC2)cc1 | i | nt
CC(=O)CC(=O)Nc1ccc(Cl)c(C(F)(F)F)c1 | nt | i
NC(N)=NCCC[C@H](NC(=O)c1sccc1NS(=O)(=O)c1cccc2nsnc12)C(=O)O | nt | i
CCOC(=O)C1(Cc2ccc(F)cc2F)CCCN(C(=O)c2cccnc2SC)C1 (stereo not drawn) | i | i
Cc1noc2c(NC(C)C)cc(-c3cccs3)nc12 | i | i
CCCCNC(=O)Cc1csc2nc(C)c(-c3cc(C)n(-c4cc(F)ccc4C)n3)c(=O)n12 | ? | i
O=C(NC1CC1)c1ccc2nnc(C3CC3)n2c1 | 100µM | i
Cc1cc(C)c(CNC(=O)c2nc(-c3ccc(CN(C)C)cc3)cc3c2ccn3C(C)C)c(=O)[nH]1 | 28µM | i
COc1ccc(C(=O)NC2CCCN(c3ccc4nnc(-c5ccccc5)n4n3)C2)cc1 (stereo not drawn) | nt | i
SMILES | KDM5B inh | IP6K1 inh
COc1cccc(NC(=O)N2CCC(OC3CCN(S(C)(=O)=O)CC3)CC2)c1 | i | i
Cc1ccc(NC(=O)C2CCN(c3cc(C(F)(F)F)ncn3)CC2)cc1 | 25µM | i
COc1ccc(-n2c(=O)c3c(n2Cc2ccccc2)CN(Cc2ccc(F)cc2)CC3)cc1 | i | i
O=C1NC2(CCN(Cc3ccsc3)C2)COc2ccccc21 (stereo not drawn) | 35µM | i
O=C(O)C1(O)CCN(c2ncc(F)c(N3CCOCC3)n2)CC1 | 28.2µM | i
NC(=O)c1cccnc1NCc1cccc(C(F)(F)F)c1 | i | nt
CCn1ncc(NC(=O)Cn2ncc3cc(-c4cc(F)ccc4F)ccc32)n1 | 20µM | i
COc1ccc(-n2ccn(CC(=O)Nc3ccc4c(c3)OCO4)c2=O)cc1 | i | nt
CN(Cc1ccc2nsnc2c1)C(=O)c1ccc(CCC(C)(C)O)cc1 | ? | i
Cc1nnc2n1CCC(NC(=O)c1ccoc1)CC2 (stereo not drawn) | i | i
COc1cccc(Nc2ncc3c(n2)C(C)(C(=O)Nc2ccc(OC)nc2)CC3)c1 (stereo not drawn) | ? | i
O=C(c1cc(F)ccc1F)N1CCC(c2n[nH]c(=O)n2-c2ccccc2)CC1 | i | i
Cc1nccc(N2CCC(COc3cnc4c(ccn4CC(N)=O)c3)CC2)n1 | ? | i
COc1ccc(Nc2ccnc(N3CCCC(C(=O)NCCSC)C3)n2)cc1 (stereo not drawn) | nt | i
C[S+](=O)([O-])N1CC2ON=C(C(=O)NCc3ccc(F)cc3)C2C1 (stereo not drawn) | i | i
Cc1cccc(-n2c(SCC(=O)N3CCCCC3)nc3ccccc3c2=O)n1 | i | nt
Cc1cccc(-n2nc(-c3c(C)nc4scc(CC(=O)NC(C)C(C)C)n4c3=O)cc2C)c1C (stereo not drawn) | ? | i
Cc1ccc(-c2nc(CNC(=O)[C@@H]3CCC[C@H](N)C3)[nH]c2-c2ccccn2)cc1 | 28µM | i
CC(C)(C)c1cc(C(=O)N2CCN(c3ncccn3)CC2)nn2cccc12 | i | i
Cc1ccc(-c2ccc3nnc(CNC(=O)c4cccc5[nH]ccc45)n3n2)cc1C | 35µM | i
